Source: PubChem BioAssay

Target: E3 ubiquitin-protein ligase XIAP (Homo sapiens) (UniProt P98170)
Test: small molecules binding XIAP protein – biophysical, small-molecule microarray, fluorescence 635 nm, primary screen (AID 1181);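 note: score merges 667 nm emission and signal to noise over triplicate slides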
Details: higher = more signal

Chain of E3 ubiquitin-protein ligase XIAP (Homo sapiens) (P98170 whole entry, looked up): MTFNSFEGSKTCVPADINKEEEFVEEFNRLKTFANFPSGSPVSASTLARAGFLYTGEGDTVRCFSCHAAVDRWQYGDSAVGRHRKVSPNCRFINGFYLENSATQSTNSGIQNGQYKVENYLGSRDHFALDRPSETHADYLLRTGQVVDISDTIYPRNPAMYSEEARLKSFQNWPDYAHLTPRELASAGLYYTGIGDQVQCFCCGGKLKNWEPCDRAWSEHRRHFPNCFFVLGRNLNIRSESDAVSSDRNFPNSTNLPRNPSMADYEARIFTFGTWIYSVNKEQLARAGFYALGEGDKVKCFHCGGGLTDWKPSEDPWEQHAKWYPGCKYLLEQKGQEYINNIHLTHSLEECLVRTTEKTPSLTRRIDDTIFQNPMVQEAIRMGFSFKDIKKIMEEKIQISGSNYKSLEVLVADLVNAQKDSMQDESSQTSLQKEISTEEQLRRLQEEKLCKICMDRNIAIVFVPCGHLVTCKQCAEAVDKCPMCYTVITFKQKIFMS

Structure (SMILES) | composite z-score
Cc1ccc(S[C@]2(C(=O)NCC(C)C)CC(=O)N(Cc3cc(C(F)(F)F)cc(C(F)(F)F)c3)[C@@H]2c2ccc(CO)cc2)cc1 | -0.142
[N-]=[N+]=NCc1ccccc1[C@@H]1OC(c2ccc(OCCCO)cc2)=N[C@]1(CCS(=O)(=O)c1ccccc1)C(=O)N1CCOCC1 | 0.0512
CS(=O)(=O)CCOC(=O)C1=CC(CCCO)=CC(C2CC2)N(Cc2cc3c(cc2Br)OCO3)C=C1C(=O)OCCS(C)(=O)=O (configuration not stated) | 0.448
C=CC[C@]12N=C(c3ccc(OCCCO)cc3)O[C@H]1c1ccccc1N(CCS(=O)(=O)c1ccccc1)C2=O | -0.271
CC1CC/C=C\[C@H]2OC34C=CCN(Cn5nnc6ccccc65)C(=O)[C@H]3N(CCCCCO)C(=O)[C@@H]4C2C(=O)O1 (some centres not stated) | -0.148
C#CCN(C/C=C/c1ccccc1)[C@H](CO)c1ccccc1 | -0.167
O=C1N(CCS(=O)(=O)c2ccccc2)c2ccccc2[C@@H]2OC(c3ccc(OCCCO)cc3)=N[C@]12Cc1ccccc1 | 0.0999
